Screening data as filed in PubChem BioAssay.
MRP-1 activ: activates MRP-1; H69AR cells + doxorubicin, viability rescue, CellTiter-Glo; viability increase, % at 10 µM; 140,000 tested, 0.61% active;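 active = viability gain under doxorubicin at or above a set limit, the compound median plus 3 SD, cut at about 4.7% in these data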;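 also: MRP-1 overexpressing cells given doxorubicin 25 µM after compound pretreatment; 18-22 h compound pretreatment then 72 h with doxorubicin before readout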
MRP resist rev: reverses drug resistance mediated by MRP; 85,000 tested, 0.04% active; H69AR cells + 2 uM doxorubicin, CellTiter-Glo, 72 h; differential viability (reversal), % at 10 µM;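 active = viability drop by adding the cancer drug above about 55%, with treated viability meeting a 40% cutoff, limit read from the data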;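 also: larger differential means the compound sensitizes cells more to doxorubicin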
sdo1 growth: restores growth of sdo1-depleted yeast; S. cerevisiae sdo1-depleted JHY4D growth rescue, OD600 30 h; stronger effect = higher value; pdr5 snq2 efflux-pump mutant strain; z-score at 10 µM; 140,000 tested, 0.21% active;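 active = z-score above 3 at both the 24 hr and the 30 hr optical density reads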
sEH act: increases human soluble epoxide hydrolase activity | purified human sEH enzymatic activity, activator screen | activation, % at 2 µM | 91,000 tested, 0.04% active | AID 717; in the data active = activation above about 37%
Target sequence (P34913 whole entry, looked up): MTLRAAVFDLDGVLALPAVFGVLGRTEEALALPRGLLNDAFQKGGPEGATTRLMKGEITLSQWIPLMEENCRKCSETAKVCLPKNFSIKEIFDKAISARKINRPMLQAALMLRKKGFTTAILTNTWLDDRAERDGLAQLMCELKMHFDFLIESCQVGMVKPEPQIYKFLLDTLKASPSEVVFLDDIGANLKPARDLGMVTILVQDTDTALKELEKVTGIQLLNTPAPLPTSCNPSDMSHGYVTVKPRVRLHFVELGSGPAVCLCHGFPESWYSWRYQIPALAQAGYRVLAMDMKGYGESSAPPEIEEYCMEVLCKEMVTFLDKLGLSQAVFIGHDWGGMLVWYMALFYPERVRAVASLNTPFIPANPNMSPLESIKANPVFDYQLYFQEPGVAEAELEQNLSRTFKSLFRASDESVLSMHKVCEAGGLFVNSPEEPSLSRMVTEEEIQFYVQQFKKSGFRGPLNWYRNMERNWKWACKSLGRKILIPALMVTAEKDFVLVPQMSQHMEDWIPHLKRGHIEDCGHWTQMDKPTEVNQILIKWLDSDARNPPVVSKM
Phagocyt inh: blocks phagocytosis by macrophages. 110,000 tested, 0.07% active. J774A.1 macrophage IgG-bead phagocytosis, imaging. inhibition, % at 5 µM;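 active = inhibition above the mean of the plate negative controls plus 5 SD, cut at about 13% in these data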;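 also: phagocytic index as fraction of beads internalized from green versus red external bead signal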
sEH inh: blocks human soluble epoxide hydrolase activity. P34913. 91,000 tested, 0.34% active. inhibition, % at 2 µM. recombinant human sEH enzymatic activity assay; in the data active = inhibition above about 80%
Numbers stand for hits; i = inactive; nt = no result shown; + = active, no number; [ ] = another dose, or the depositor's remark. A selection: hits, their analogues and other compounds. The true share with any hit is near 1%.

SMILES | MRP-1 activ | MRP resist rev | sdo1 growth | sEH act | Phagocyt inh | sEH inh
COc1ccc(N(C)S(=O)(=O)c2c(C)[nH]c(=O)[nH]c2=O)cc1 | i | i | i | i | nt | i
Cc1ccc(-c2nnn(CC(=O)N(c3ccccc3F)C(C(=O)NCC3CCCO3)c3c[nH]c4ccccc34)n2)cc1 (stereo unspecified) | 8.2 | nt | i | i | nt | i
Cc1ccc(C=Nc2ccc(N(C)C)cc2)o1 | i | 65 | i | i | i | i
COc1ccc2c(C)c(C(=O)NCC(C)O)oc2c1OC (stereo unspecified) | i | nt | i | i | nt | i
CSc1nsc(SC)c1C(=O)N1CCN(S(=O)(=O)c2ccc(C)cc2)C1C(C)C (stereo unspecified) | i | i | i | i | nt | i
CC1CN(C(=O)c2c(Br)cnn2C)CC(C)O1 (stereo unspecified) | i | nt | i | nt | i | nt
Cc1ccc(S(=O)(=O)Nc2cc(C(F)(F)F)ccc2N2CCOCC2)c(C)c1 | i | nt | i | nt | i | nt
C=CCSC1=NC(=O)/C(=C/c2cccs2)S1 | 8.8 | nt | i | nt | i | nt
O=C(NC1CCCCCCC1)C1CCN(S(=O)(=O)N2CCC3(CC2)OCCO3)CC1 | i | i | i | i | nt | 88
COc1ccc(C(=O)N2CCCC2)cc1 | i | i | i | i | i | i
CCc1nnc(NC(=O)CSc2nnc(COc3ccccc3)n2-c2ccc(C)cc2)s1 | i | i | i | i | i | i
CCOC(=O)CSC1=C(C#N)C(c2ccccc2Cl)C(C(=O)OC)C(=O)N1 (stereo unspecified) | i | i | i | i | i | i
Oc1c(C(c2cccs2)N2CCN(c3cccc(Cl)c3)CC2)sc2ncnn12 (stereo unspecified) | 11 | i | i | nt | i | nt
O=C(Nc1cccc(F)c1)NC1CCCCC1 | i | i | i | i | i | 88.4
Cc1nnc(NC(=O)c2ccccc2Br)s1 | 6.0 | i | i | i | i | i
COCC(=O)Nc1nnc(COc2ccc(Cl)cc2)s1 | 5.4 | i | i | i | nt | i
CC(C)(C)CC(=O)N1CCC(c2nc3c(nnn3Cc3c(F)cccc3Cl)c(=O)[nH]2)CC1 | i | i | i | i | i | i
O=C(O)/C=C\C(=O)NC1CCCCC1 | 29 | nt | i | nt | i | nt
Cc1cccc(C)c1OCC(O)CN1CCC(CN2C(=O)c3cccc4cccc(c34)C2=O)CC1 (stereo unspecified) | i | nt | i | i | i | i
O=C(COC(=O)c1ccc(S(=O)(=O)NCc2ccco2)cc1)NC1CCCCCC1 | i | nt | i | i | i | 90
O=C(CSc1ccccc1)Nc1nnc(COc2ccc(Cl)cc2)s1 | 7.1 | nt | i | nt | i | nt
COc1ccc(/C=C2/N=C(SC3CCOC3=O)N(c3cccc(OC)c3)C2=O)cc1 (stereo unspecified) | 5.2 | nt | i | nt | i | nt
COc1ccc2c(c1)CCc1sc(NC(=O)c3ccco3)nc1-2 | i | i | i | nt | i | nt
S=C(NC1CCCCC1)N(CCc1ccccc1)CCc1ccccc1 | i | nt | i | nt | 71[artifact] | nt
CCOC(=O)c1c(-c2ccc(F)cc2)csc1NC(=O)c1c(-c2ccccc2)noc1C | 7.5 | nt | i | nt | 129.4[artifact] | nt
SMILES | MRP-1 activ | MRP resist rev | sdo1 growth | sEH act | Phagocyt inh | sEH inh
C=CC[C@H]1CC(Cc2ccccc2)=C[C@H](CC=C)N1 | i | nt | i | nt | i | nt
CCOc1cc(C#N)c(NC(=O)c2cccnc2Cl)cc1OCC | i | i | i | i | i | i
O=C(c1ccc(CS(=O)(=O)c2ccc(Br)cc2)o1)N1CCN(C2CCCCC2)CC1 | i | 74 | i | i | i | i
CC(=O)N=c1n(C)c2ccccc2n1CCOc1ccccc1 | i | nt | i | nt | i | nt
CCCN1CN(Cc2ccccc2)CC2=C1CC(C)(C)CC2=O | i | i | i | i | i | i
Cc1cc(C)c(NC(=O)c2sc3nc4c(cc3c2N)C(=O)CC(C)(C)C4)c(C)c1 | 5.4 | nt | i | nt | i | nt
COC(=O)CC1SC(=O)NC1=O (stereo unspecified) | 7.2 | i | i | i | i | i
COc1ccc(C(=O)NCC(=O)OCC(=O)c2ccc3c(c2)OCCO3)cc1 | i | nt | i | i | nt | i
Cc1nc2ncnn2c(N2CCN(c3cccc(C(F)(F)F)c3)CC2)c1C | i | i | i | nt | i | nt
Cn1nc(C(F)(F)F)c(C(=O)Nc2ccc(C(F)(F)F)cc2)c1Cl | 6.2 | nt | i | i | nt | i
COc1ccc(/C=N/NC(=O)CNc2n[nH]c(=O)[nH]c2=O)cc1OC | i | nt | i | nt | 97[artifact] | nt
COc1ccc(NC2=Nc3ccccc3N3C2=Nc2c(c(C)nn2-c2ccc(C)cc2)C3c2cccnc2)cc1 (stereo unspecified) | 8.8 | i | i | i | i | i
CCc1nnc(NC(=O)CCC(=O)N2CCN(CCOc3ccc(C)cc3)CC2)s1 | 5.6 | i | i | i | i | i
COCc1cc(Sc2ccc(Cl)cc2Cl)nc(-c2ccccc2)n1 | i | nt | i | i | i | i
CC(=O)c1ccc(N2CCN(C(=O)c3ccco3)CC2)c(F)c1 | i | i | i | i | + | i
COc1cc(OC)nc(Oc2ccccc2C(=O)Oc2ccc(Cl)cc2)n1 | i | nt | i | i | nt | i
COc1ccc(CCN=C(N)NS(=O)(=O)c2ccc3ccccc3c2)cc1 | i | nt | i | nt | i | nt
CN(C)CCCNc1ccc(S(N)(=O)=O)cc1[N+](=O)[O-] | i | nt | i | nt | i | nt
c1ccc2c(c1)Nc1nccnc1S2 | 5.1 | nt | i | nt | i | nt
COc1ccc2c(c1)CCc1sc(NC(=O)c3ccc(C)cc3)nc1-2 | 4.9 | i | i | i | i | i
COC(=O)c1c(-c2ccccc2)csc1NC(=O)c1c(-c2ccccc2)noc1C | i | nt | i | nt | i | nt
CC(NC(=O)C1CCCN(C(=O)N(C)C)C1)c1ccccc1 (stereo unspecified) | i | i | i | i | nt | i
Cc1cc2nc(/N=C(\N)NC(=O)N3c4ccccc4Sc4ccccc43)nc(C)c2cc1C | 12 | nt | i | nt | nt | nt
CCOc1ccc(CCNC(=O)C2CCC(=O)N2C2CCCCC2)cc1OCC (stereo unspecified) | i | i | i | i | nt | i
CCN(CC)C(=O)CSc1nnc([C@H](CCSC)NC(=O)OC(C)(C)C)o1 | i | nt | i | i | i | i
SMILES | MRP-1 activ | MRP resist rev | sdo1 growth | sEH act | Phagocyt inh | sEH inh
Cc1cccc(-n2c(N)cc(=O)nc2SCC(=O)Nc2nnc(CC(C)C)s2)c1 | i | i | i | i | i | i
O=C(Nc1ccc(F)cc1)NC1CCCCC1 | i | i | i | i | i | i
CC(C)COC(=O)c1ccc2c(c1O)C(=O)c1ccccc1C2=O | i | i | i | i | i | i
NS(=O)(=O)c1ccc(NC(=O)C2CCCO2)cc1 (stereo unspecified) | i | i | i | i | i | i
CSc1ncc(Cl)c(C(=O)Nc2sc3c(c2C(=O)NCc2ccco2)CCCC3)n1 | i | nt | i | i | i | i
CC1CCCCC1NC(=O)COC(=O)c1ccc(S(=O)(=O)NCc2ccco2)cc1 (stereo unspecified) | i | nt | i | i | i | i
Cc1nc(Nc2ncc3c(n2)CCCC3=O)nc2ccccc12 | nt | i | nt | nt | nt | nt
COc1cc(OC)c(NS(=O)(=O)c2ccc(Cl)c(C(=O)OC(C)C(=O)N3CCCC3)c2)cc1Cl (stereo unspecified) | i | nt | i | nt | i | nt
